RXFP1 antag: qHTS Assay for Antagonists of the Relaxin Receptor RXFP1. HEK293-RXFP1, relaxin-stimulated cAMP HTRF, 30 min; stronger effect = lower value. activity change, negative = inhibition, % at 57.5 µM. hit rate 0.59% among 350,000. Relaxin receptor 1 (Homo sapiens), Q9HBX9. AID 1259400, 2018;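 active = activity change of -60% or lower, but not beyond a set lower limit; inconclusive = change between -60% and -40%, or beyond the set limit; inactive = change above -40%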
RXFP1 ag: qHTS Assay for Agonists of the Relaxin Receptor RXFP1 | Relaxin receptor 1 (Homo sapiens), Q9HBX9 | HEK293T-RXFP1 cAMP TR-FRET, 30 min; response scale: percent of porcine relaxin response, buffer zero | Potency, µM (highest dose often 57.5 µM), without a hit: at the highest dose activation, actives largely listed as activators | hit rate 0.3% among 370,000; active = well fitted activation curve with a large enough effect; inconclusive = small, poorly fitted or top-dose-only effect; note: potency is the fitted concentration of half-maximal effect; nearly all actives have a fitted effect of over 60% in size
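HEK293 cells stably expressing RXFP1, treated 30 min at 37C with compounds plus PDE4 inhibitor Ro 20174; cAMP measured by HTRF TR-FRET. Normalized to buffer and 29 nM porcine relaxin; EC50 by Hill fit.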
hERG WT inh: qHTS for Inhibitors of KCHN2 3.1: Wildtype qHTS. Voltage-gated inwardly rectifying potassium channel KCNH2 (Homo sapiens), Q12809. U2OS, BacMam KCNH2, thallium flux FluxOr; stronger effect = lower value. activity change, % at 1.84 µM. hit rate 0.37% among 340,000;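 active = maximum activity change below -70%; inconclusive = maximum activity change between -70% and -50%; inactive = maximum activity change above -50%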
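U2OS cells transduced with wild-type KCNH2 virus are loaded with FluxOr dye for 45 min, and thallium flux is measured in kinetic reads before and after stimulation buffer. Rate constants are normalized to DMSO controls.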
KCNH2 3.1 block: qHTS for Inhibitors of KCHN2 3.1: Mutant qHTS | Potassium voltage-gated channel subfamily H member 2, brain isoform KCNH2 3.1 (human) | U2OS KCNH2 3.1, thallium flux FluxOr; stronger effect = lower value | activity change, % (tested at about 1.8 µM) | hit rate 0.95% among 340,000 | AID 720553, 2013;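 active = maximum activity change below -70%; inconclusive = maximum activity change from -70% to -50%; inactive = maximum activity change above -50%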;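 note: thallium influx rate constant from kinetic fluorescence after stimulation buffer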
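We transduce U2OS cells with the mutant 3.1 virus, culture them overnight, load FluxOr with Red40 quencher for 45 min, then add stimulation buffer and read kinetically for 2 min to derive a normalized rate constant.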
Akt phos inh: HTS Assay for Inhibitors of Akt Phophorylation: Primary Screen; Neuro2A IGF-stimulated pAkt S473 HTRF, 20 min; stronger effect = lower value; hit rate 0.32% among 360,000; activity change, % for hits at 50 µM; in the data active = activity change below about -80%; inconclusive = mostly about -51% to -80%
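Neuro2A cells in DMEM with 0.5% FBS, overnight at 37 deg C, given compound at single 50 µM final, then IGF (6 nM final) for 20 min at 37 deg C. Lysed; phospho-Akt Ser473 by HTRF after 24 h, 665/615 ratio.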
* marks the source's active call; other numbers are inactive results; i = inactive; ? = inconclusive; . = no result given. A selection: hits, their analogues and other compounds. The true share with any hit is near 1.7%. % is set by controls: 0 for no effect and ±100 for the full control effect.

SMILES	RXFP1 antag	RXFP1 ag	hERG WT inh	KCNH2 3.1 block	Akt phos inh
Cc1ccc(OCCC(=O)OCC(=O)N2CCN(S(=O)(=O)c3ccc(C)cc3C)CC2)cc1	-17	-1%	1	-8	i
Cc1ccc(C(=O)N2CC3(C)CN(C(=O)c4ccc(C)cc4)CC(C)(C2)C3=O)cc1	5	0%	-12	5	i
COc1ccc(-c2ccnc3nc(N4CCOCC4)nn23)cc1	-7	9%	-4	-108*	i
CCOC(=O)CNC(=O)c1cnc(Nc2ccccc2OC)c2ccccc12	-5	1%	-1	-3	i
O=C(N/N=C\c1ccc(Cl)cc1)C1=NOC2COC3(CCN(c4ccc([N+](=O)[O-])cc4)CC3)OCC12 (stereo not drawn)	-11	7%	-38	-103*	i
CC(C)CN1CCC(=O)N([C@H](CN=[N+]=[N-])Cc2ccccc2)CC1	.	0%	6	5	i
COc1ccc(NC(=O)CN2CCN(CC(=O)Nc3ccc(F)cc3F)CC2)cc1	-8	4%	-120*	-117*	i
CCCCSc1nc2c([nH]1)c(=S)n(C)c(=O)n2C	-7	.	-36	8	i
OCC1(Cc2ccccc2)CCN(Cc2ccc(-c3ccco3)cc2)CC1	-6	-1%	-11	-85*	i
CN(C1CCCCC1)S(=O)(=O)c1cccc(C(=O)OCC(=O)NC2CCCc3ccccc32)c1 (stereo not drawn)	6	0%	53	-92*	i
O=C(COC(=O)c1ccc(O)cc1O)Nc1cc(-c2ccccc2)nn1-c1ccccc1	-73*	-1%	0	-36	i
O=C(O)CCSc1ccc2ccccc2n1	23	18µM*	-2	2	i
CCc1ccc(NC2=NCC(c3ccccc3)S2)cc1 (stereo not drawn)	-69*	-1%	5	-21	i
O=S(=O)(c1ccccc1)c1nc(-c2ccco2)oc1N1CCCCCC1	6	-1%	1	-4	i
C=Cc1ccc(Cn2ccn(-c3ccc(F)c(F)c3)c(=O)c2=O)cc1	10	1%	.	.	.
O=C(O)CC(c1ccccc1)N1C(=O)c2ccccc2C1=O (stereo not drawn)	6	.	-1	-76*	i
CC(=O)c1ccc(NC(=O)CCC(=O)OCC(F)(F)C(F)F)cc1	11	0%	8	-7	i
Cc1cccc(NC(=O)c2ncn3c2C(=O)N(C)CC3)c1	7	.	3	-83*	i
COc1ccc(-c2nc3c(c(=O)[nH]c(=O)n3Cc3ccccc3)n2CCO)cc1	-3	4%	-4	-3	i
COc1cc(CN(C)CCc2ccccc2)ccc1OCc1ccccc1	1	2%	73	-95*	i
N#Cc1c(-c2cccc(F)c2)cc(-c2ccccc2)nc1Br	2	?	-7	-12	-94%*
CCC(C(=O)NCCCc1ccccc1)n1nc(C)c2c(C)n(-c3ccccc3)nc2c1=O (stereo not drawn)	-62*	0%	-2	1	i
CCc1ccc2nc(N(CCN(C)C)C(=O)/C=C/c3cccs3)sc2c1	-1	2%	-43	-127*	i
Cn1nccc1-c1ccc(C(=O)Nc2cccc(NS(C)(=O)=O)c2)c2occc12	.	.	.	.	i
Cc1nn(-c2ccccc2)c(C)c1/C=N/O	-21	2%	4	-9	-111%*
Cc1ccccc1NC(=O)c1ccc(-c2ccc(Cl)cc2Cl)o1	-2	-1%	1	-17	i
C[C@H](CO)N1C[C@H](C)[C@@H](CN(C)C(=O)Nc2ccc3c(c2)OCO3)Oc2ccc(NC(=O)Nc3ccc(C(F)(F)F)cc3)cc2C1=O	.	.	-2	5	i
O=[N+]([O-])c1cc([N+](=O)[O-])c2oc(-c3ccccc3)c(Br)c2c1O	-113*	1%	-1	-11	i
